Test results taken from PubChem BioAssay (NCI).
The panel holds about 79,000 compounds, 15% with a hit somewhere; the sample as a whole holds those more often. Calls of active or inactive are those of the source. Cut-off read from the data, not from the text of the source: active = growth inhibition above about 70%; inactive = the rest.

Key:
[1] = NCI Yeast Anticancer Drug Screen. Data for the rad50 strain (AID 155);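 note: 0% = growth of vehicle-only cultures of the same strain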; details: S. cerevisiae rad50 strain growth inhibition; at 50.0 µM; active compounds read high
Outline: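 Readout: growth inhibition relative to vehicle-treated cultures. Compound exposure was carried out in a genetically defined yeast strain deficient in DNA damage repair.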

[2] = NCI Yeast Anticancer Drug Screen. Data for the mec2-1 strain (AID 157); details: S. cerevisiae mec2-1 strain, at 50.0 µM, active compounds read high
Outline: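 Vehicle-treated cultures served as reference for growth inhibition of compound-exposed mec2-1 yeast.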

[3] = NCI Yeast Anticancer Drug Screen. Data for the sgs1 mgt1 strain (AID 161);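 note: 0% = growth of cultures given vehicle only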; details: S. cerevisiae sgs1 mgt1 strain, at 50.0 µM, active compounds read high
Outline: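 Test agents were incubated with a DNA-repair-mutant yeast strain. Growth was then read and compared against vehicle-treated controls.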

[4] = NCI Yeast Anticancer Drug Screen. Data for the cln2 rad14 strain (AID 165);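 note: 0% = growth equal to vehicle treated cultures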; details: S. cerevisiae cln2 rad14 strain, at 50.0 µM, active compounds read high
Outline: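 Each compound was tested on cln2 rad14 yeast. Inhibition of growth was calculated against vehicle-exposed controls.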

[5] = NCI Yeast Anticancer Drug Screen. Data for the bub3 strain (AID 167); details: S. cerevisiae bub3 mutant strain, at 50.0 µM, active compounds read high
Outline: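 Readout: yeast growth inhibition, expressed relative to vehicle-only wells. The test organism is a mutant strain from a panel with lesions in DNA repair or checkpoint genes.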

[6] = NCI Yeast Anticancer Drug Screen. Data for the mlh1 rad18 strain (AID 175); details: S. cerevisiae mlh1 rad18 strain growth inhibition; at 50.0 µM; active compounds read high
Outline: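 Vehicle-treated cultures served as the reference for growth inhibition in a yeast strain carrying DNA damage repair alterations exposed to each compound.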

Measured: growth inhibition

CCNC(=O)c1cc2ccccc2cc1O
inactive: [1] 1.4% | [2] -6.85% | [3] -6.5% | [4] -46% | [5] -15.7% | [6] 6.55%

Cc1ncc2c(n1)NC(=O)NC2
inactive: [1] 17.1% | [2] 13.5% | [3] -16.6% | [4] 0.9% | [5] -23.1% | [6] -13.9%

COC1OCC(OS(C)(=O)=O)C(NC(C)=O)C1OS(C)(=O)=O (stereo unspecified)
inactive: [1] -13.9% | [2] -2.85% | [3] -3.05% | [4] -19.2% | [5] 0.45% | [6] 2.25%

N#CC(=C1C=CC(=NO)C=C1)c1ccc(Cl)cc1
inactive: [1] -0.05% | [2] 2.5% | [3] 8.3% | [4] -124% | [5] 20.9% | [6] 1.9%

CC(=NCCN=C(C)c1ccc(Br)cc1)c1ccc(Br)cc1
inactive: [1] 16.9% | [2] -6.95% | [3] -21.8% | [4] -2% | [5] 2.4% | [6] 1.1%

CC1=NCCN1CCN
inactive: [1] 20.6% | [2] -17.2% | [3] 23.8% | [4] 12.9% | [5] 13.6% | [6] 23.6%

COCc1cc(CC(C)=O)nc(C/C=N/NC(N)=O)n1
inactive: [1] -18.4% | [2] -10.4% | [3] -9.75% | [4] -28.4% | [5] -47% | [6] -11.7%

O=C(Oc1c(Cl)cc(Cl)cc1Cl)c1ccc([N+](=O)[O-])cc1
inactive: [1] 9.2% | [2] 10.8% | [3] 5.45% | [4] -8.65% | [5] -9.45% | [6] -1.15%

COc1cc(CC(=O)O)c(Br)cc1C
inactive: [1] 5.95% | [2] 20.9% | [3] 4.15% | [4] 0.05% | [5] -0.85% | [6] -2.65%

Cn1cnc([N+](=O)[O-])c1SCC(=O)O
inactive: [1] -36.4% | [2] -0.6% | [3] -29.5% | [4] -22.9% | [5] -17.9% | [6] -3.7%

OCCN1OCCCC1c1ccccc1 (stereo unspecified)
inactive: [1] -0.75% | [2] -14.3% | [3] 1.2% | [4] -28.1% | [5] -31.2% | [6] 0.1%

C/C(=N\N(C)/C=N/S(C)(=O)=O)c1ccccc1
active: [4] 74.5%
inactive: [1] 7.85% | [2] 9.5% | [3] 24.5% | [5] -2.9% | [6] -3.25%

CCC(c1ccc(CN(C)C)c(O)c1)C(CC)c1ccc(CN(C)C)c(O)c1 (stereo unspecified)
inactive: [1] 5.7% | [2] 1.35% | [3] -11.4% | [4] -12.9% | [5] -2.55% | [6] 2.75%

CCCCCCCCC1CCC(=O)O1 (stereo unspecified)
inactive: [1] 19.8% | [2] 1.8% | [3] 16.7% | [4] 7.45% | [5] 7.25% | [6] 9%

CCN(CC)Cc1ccc([NH-])c([NH-])c1.CCN(CC)Cc1ccc([NH-])c([NH-])c1.[Cl][Pt+2][Cl].[Cl][Pt+2][Cl].[Cl][Pt+2][Cl]
inactive: [1] 27.4% | [2] 36.6% | [3] 35.6% | [4] 25.6% | [5] 29.2% | [6] 48.5%

CCOC(=O)CCC(NC(=O)c1ccc(N=Cc2nc3ccccc3nc2-c2ccccc2)cc1)C(=O)OCC (stereo unspecified)
inactive: [1] 4.35% | [2] 0.95% | [3] 6.8% | [4] 14.5% | [5] 11.8% | [6] -7.7%

CCCC(=O)N[C@H]1C[C@H]2CC[C@@]1(C)C2(C)C
inactive: [1] -31.6% | [2] -27.4% | [3] -15.1% | [4] 11.2% | [5] 10.3% | [6] -1.75%

CCCCCc1c(C)[nH]n(C(N)=NCCSCc2nc[nH]c2C)c1=O
inactive: [1] 31.5% | [2] -0.8% | [3] 35% | [4] 22.4% | [5] -22.5% | [6] 25.2%

Cc1ccc(N=Nc2sc(N)nc2-c2ccc(Cl)cc2)cc1
inactive: [1] 28.6% | [2] -2.55% | [3] 35.6% | [4] 39.6% | [5] 17.1% | [6] 62.9%

CC1(c2nc3ccccc3[nH]2)CCC(C(=O)O)C(C)(C)O1 (stereo unspecified)
inactive: [1] 1.75% | [2] -11.2% | [3] -18.4% | [4] 15.6% | [5] -19.6% | [6] -32.9%

CCc1nc2c(c(=O)n(C)c(=O)n2C)n1C
inactive: [1] -2.65% | [2] -4.15% | [3] -8.45% | [4] -3.85% | [5] 2.85% | [6] -7.5%

CC(C)(C)OC(=O)C1=C2C=C(O)C=CC2(C)N(Cc2ccccc2)C1=N (stereo unspecified)
inactive: [1] -23.9% | [2] -55.5% | [3] -36% | [4] -36.2% | [5] -24.6% | [6] -50.2%

CN(C)CCCc1cccc2[nH]c3c(c12)CN(C)CC3
inactive: [1] 22% | [2] -5% | [3] 23.6% | [4] 7.85% | [5] 7.45% | [6] -26%

NC(Cc1cccc2ccccc12)C(=O)O (stereo unspecified)
inactive: [1] 14.3% | [2] -1.2% | [3] 10.4% | [4] -48.1% | [5] -7.3% | [6] 5.5%

CCCCC(=O)/C=C/c1ccccc1
inactive: [1] 12.3% | [2] -8.15% | [3] -3.95% | [4] -46.5% | [5] -6.6% | [6] -3.4%

COC(=O)C1=C(CO)C2C=CC1C2 (stereo unspecified)
inactive: [1] 3.25% | [2] 26.1% | [3] -1.1% | [4] 6.55% | [5] 6.15% | [6] 6.7%

CCOc1ccc(NC(=O)/C(CC(=O)c2sc(Nc3ccc(C)cc3)nc2C)=N\NC(N)=S)cc1
inactive: [1] -33.3% | [2] 3.15% | [3] 8.95% | [4] -49.6% | [5] -11.4% | [6] -35.5%

Cc1nnc2cc(C(=O)O)c3ccccc3n2c1=O
inactive: [1] -28.6% | [2] -30.6% | [3] -13.4% | [4] -30.6% | [5] -20.1% | [6] -31.8%

COc1cccc(NC(=S)NCc2cccnc2)c1
inactive: [1] -13.4% | [2] -24.9% | [3] 9.1% | [4] 9.25% | [5] -13.2% | [6] -5.3%

Cc1ncc2c(n1)CCC1=C2OS(=O)(=O)CC1N(C)C (stereo unspecified)
inactive: [1] -24.1% | [2] -0.45% | [3] -3.3% | [4] 1.6% | [5] -10.1% | [6] -22.4%

C#CC(C)(C)Nc1ccccc1
inactive: [1] -10.8% | [2] 2.9% | [3] -6.6% | [4] -6.2% | [5] -4.95% | [6] 4.9%

OC(C/C(=N\Nc1ccccc1)c1ccc(F)cc1)(C(F)(F)F)C(F)(F)F
active: [1] 98.3% | [2] 98.8% | [3] 98.5% | [4] 97.8% | [5] 98.3% | [6] 98.6%

Cc1ccccc1N=CC(C=O)[N+](=O)[O-] (stereo unspecified)
inactive: [1] -1.65% | [2] -9.8% | [3] 0.95% | [4] 4.1% | [5] -4.7% | [6] -5.65%

COC(=O)CC(=O)C[P+](c1ccccc1)(c1ccccc1)c1ccccc1
inactive: [1] 6.5% | [2] -19.1% | [3] 14.8% | [4] 18.4% | [5] -18.1% | [6] 5.4%

COc1ccc(CCn2nnc3ccccc3c2=O)cc1OC
inactive: [1] -4.1% | [2] -33.1% | [3] -10.1% | [4] 16.6% | [5] -28.4% | [6] -11.5%

Nc1c(S(N)(=O)=O)cc(S(N)(=O)=O)cc1S(N)(=O)=O
inactive: [1] 0.75% | [2] -20.6% | [3] -36% | [4] -24.6% | [5] -29.2% | [6] -16%

Cc1ccc(-c2nc3ccccc3c(=O)n2/N=C/c2ccc(Cl)cc2Cl)cc1
inactive: [1] 9.05% | [2] 3.85% | [3] 7.65% | [4] 11.1% | [5] 7.35% | [6] 21.4%

COc1ccc(OC)c(-c2cc(C(=O)O)c3cc4ccccc4cc3n2)c1
inactive: [1] 5.85% | [2] 6.05% | [3] -32.8% | [4] -69% | [5] -52.8% | [6] 17.2%

Br/C=C/c1ccccc1
inactive: [1] 23.6% | [2] 11.3% | [3] 0.6% | [4] -14.7% | [5] 5.85% | [6] 46.1%

Cc1cccc(C(=O)N(C)C(c2ccco2)P(=O)(c2ccccc2)c2ccccc2)c1 (stereo unspecified)
inactive: [1] 19.9% | [2] -16.4% | [3] 68.2% | [4] 27.1% | [5] 33.1% | [6] 2.9%

CCCCCCCCCCCCCCCCN1C(=O)c2ccccc2S1(=O)=O
inactive: [1] -14.7% | [2] -15.8% | [3] -10.5% | [4] 32.5% | [5] -2.2% | [6] 5.1%
